High-throughput results from PubChem BioAssay.
An excerpt weighted towards active compounds, which were near 2.4% of everything screened.
M1 ag parental: counter-screen for M1 agonists: effect in parental CHO-K1 cells; activation, % at 3 µM; Fluo-8 calcium fluorescence; scaled to maximal ATP response, vehicle zero; AID 602248; 360,000 compounds, 0.48% hits; in the data active = activation above about 15%;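 also: untransfected CHO-K1 host cells lacking M1 receptor as counterscreen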
M1 PAM: positive allosteric modulators of human M1 muscarinic receptor. P11229. CHO-K1 hM1, Fluo-8 calcium fluorescence, ACh EC20; 0% = ACh EC20, 100% = maximal ACh. activation, % at 3 µM. 360,000 compounds, 0.088% hits; in the data active = activation above about 19%, passing the limit was not always enough
Target sequence (P11229 whole entry, looked up): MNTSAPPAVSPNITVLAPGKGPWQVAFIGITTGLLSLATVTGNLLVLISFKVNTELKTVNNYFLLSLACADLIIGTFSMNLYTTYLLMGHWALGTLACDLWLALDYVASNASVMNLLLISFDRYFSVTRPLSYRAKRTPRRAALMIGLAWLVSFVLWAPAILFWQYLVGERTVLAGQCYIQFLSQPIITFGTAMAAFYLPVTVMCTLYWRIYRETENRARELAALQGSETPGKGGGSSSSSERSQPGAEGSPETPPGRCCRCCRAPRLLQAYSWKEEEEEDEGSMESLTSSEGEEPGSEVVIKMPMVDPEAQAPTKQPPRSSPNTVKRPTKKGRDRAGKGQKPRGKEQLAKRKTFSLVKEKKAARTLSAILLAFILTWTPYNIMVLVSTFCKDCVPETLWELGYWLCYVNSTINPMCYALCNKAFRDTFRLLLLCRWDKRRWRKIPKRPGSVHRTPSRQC
M1 ag: human M1 muscarinic receptor agonism | 360,000 compounds, 0.33% hits | activation, % at 3 µM | CHO-K1 hM1, Fluo-8 calcium fluorescence, agonist mode; 0% DMSO, 100% acetylcholine EC100 | AID 588814;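 active = activation above the run's mean compound activation plus 3 SD, cut at about 16% in these data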;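 also: peak over basal fluorescence ratio within a 140 s kinetic read after compound addition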
M1 antag: blocks human M1 muscarinic receptor. P11229. inhibition, % at 3 µM. 360,000 compounds, 1.3% hits. AID 588852. CHO-K1 hM1, Fluo-8 calcium fluorescence, ACh EC80 antagonist;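 active = percent inhibition above its own plate's cutoff, namely the mean of that plate's compound wells plus 3 SD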;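 also: peak over basal fluorescence ratio during 140 s after agonist addition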
CHO-K1 Ca antag: nonselective inhibitor or artifact in parental CHO-K1 cells | ATP-induced calcium, Fluo-8 fluorescence | inhibition, % at 3 µM | 360,000 compounds, 0.6% hits | AID 602250;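 active = inhibition above a per-plate cutoff, the plate's mean sample inhibition plus 3 SD, cut at about 24% in these data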
CHO-K1 Ca PAM: nonselective activator or artifact in parental CHO-K1 calcium assay; activation, % at 3 µM; ATP EC20, Fluo-8 calcium fluorescence; 0% at ATP EC20, 100% at ATP max; 360,000 compounds, 0.02% hits;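 active = activation above the run cutoff, the mean activation of all test compounds plus 3 SD, cut at about 40% in these data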;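 also: peak over basal fluorescence ratio in a 140 s read after ATP addition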
A number is an active result; n = inactive.

SMILES	M1 ag parental	M1 PAM	M1 ag	M1 antag	CHO-K1 Ca antag	CHO-K1 Ca PAM
Cn1nnnc1SCC(=O)N1c2ccccc2Sc2ccc(Cl)cc21	n	n	n	30	n	n
COc1ccc(Cn2c(-c3ccc(OC)cc3)n[nH]c2=S)cc1	n	n	n	n	n	n
Cc1ccc(N(CC(=O)N2CC(=O)Nc3ccccc32)S(=O)(=O)c2ccc3c(c2)OCCO3)cc1	n	n	n	n	29	n
O=C1N/C(=N\S(=O)(=O)Cc2ccccc2)S/C1=C/c1cc([N+](=O)[O-])ccc1O	37	n	29	37	41	n
O=C(NCCc1ccccc1)c1ccc(Cl)c(S(=O)(=O)N2CCCC2)c1	n	n	n	n	n	n
COCCN(CC(=O)Nc1cccc(C)c1C)C(=O)c1ccc(-n2cccn2)cc1	n	n	n	n	n	n
O=C(NNC(=O)C12CC3CC(CC(C3)C1)C2)c1ccccc1[N+](=O)[O-]	n	n	n	n	n	n
NCCCCCc1nnc(SCc2ccc(Cl)c(Cl)c2)o1	n	n	n	48	n	n
COc1ccccc1CN(C)C[C@H]1OCc2cnnn2CCCC(=O)N([C@@H](C)CO)C[C@@H]1C	n	n	n	102.5	n	n
CC1CCCN(CCCNS(=O)(=O)c2ccc3c(c2)CCN3C(=O)C2CC2)C1 (stereo not drawn)	n	n	n	n	n	n
COc1ccc(S(=O)(=O)NCCC(=O)OCc2cc(=O)oc3cc(C)ccc23)cc1[N+](=O)[O-]	n	n	n	48	34	n
Cc1ccccc1-n1c(=O)cc(N2CCc3ccccc3C2)[nH]c1=O	17.9	n	n	n	n	n
CCC(=O)NC(=S)Nc1ccc(S(=O)(=O)NC(C)=O)cc1	n	n	n	n	28.9	n
COc1ccc(C(CNc2ccc(C(F)(F)F)cn2)N(C)C)cc1OC (stereo not drawn)	n	n	n	n	n	n
O=C1/C(=C\c2c(NCCOCCO)nc3ccccn3c2=O)SC(=S)N1Cc1ccco1	20	n	30	n	n	n
COC(=O)c1sccc1NC(=O)c1cc(-c2cc(C)ccc2C)nc2ccccc12	n	n	n	n	n	n
CC(=O)C1C(=O)CC(C)(O)C(C(C)=O)C1c1ccccc1 (stereo not drawn)	n	n	n	n	n	n
CCN(CC)C(=O)[C@H]1CC(CC(=O)NC/C=C(\C)CCC=C(C)C)C(=O)N2CCc3c([nH]c4ccccc34)[C@]12C (stereo partly drawn)	n	n	n	n	n	n
CSCCC(C(=O)Nc1c(C)cccc1C)N(C)CCc1ccccc1 (stereo not drawn)	n	n	n	n	n	n
C=CC[C@H](CC(=O)N(CCO)Cc1ccccc1)C(=O)NC[C@H](OC(=O)[C@@H](CC=C)Cc1ccc(F)cc1)c1ccccc1	n	n	n	43.2	n	n
Cc1cccc2c1N(CCOc1ccc(C(C)(C)C)cc1)C(=O)C2=O	n	n	20.9	n	n	n
CC1CCC(C(C)C)C(OC(=O)COC(=O)c2cccn2C)C1 (stereo not drawn)	n	n	n	n	n	n
CC1/C(=N/O)CC(c2ccccc2)NC1c1ccccc1 (stereo not drawn)	n	n	n	n	n	n
CCCN1C(=O)/C(=C/c2ccc(N3CCOCC3)cc2)NC1=S	24	n	n	n	n	n
Cc1cccc(C(=O)NC(=S)NNC(=O)c2ccc(Cl)cc2)c1	110	n	93	37	48	n
SMILES	M1 ag parental	M1 PAM	M1 ag	M1 antag	CHO-K1 Ca antag	CHO-K1 Ca PAM
CC(C)(C)OC(=O)CNC(=O)c1[nH]cnc1C(=O)Nc1ccc(CNC(=O)OC(C)(C)C)cc1	n	n	n	52	n	n
CCc1ccccc1NC(=O)Nc1cc(F)ccc1F	25	n	n	n	n	n
Nc1nc(Cl)cc(N2CCC(c3cc(-c4ccc(Cl)cc4)n[nH]3)CC2)n1	21	n	n	38	n	n
COc1ccccc1CNC(=O)c1sccc1-c1ccccc1	n	n	n	n	n	n
CCOC(=O)c1ccc(NC(=S)NC2CCCC2)cc1	n	n	n	n	n	n
CN(Cc1ccccc1)C(=O)c1cccc(NC(=O)Cc2ccc(NC(=O)C3CCN(C(=O)C4CCC4)CC3)cc2)c1	n	n	n	n	n	n
Cn1c(=O)n(C)c2cc([N+](=O)[O-])c(N3CCN(S(=O)(=O)c4ccc5ccccc5c4)CC3)cc21	n	n	n	n	n	n
COc1ccccc1-c1cnc(C(O)c2ccc(F)cc2C)[nH]1 (stereo not drawn)	n	n	n	n	n	n
Cc1nc2nc(SCC(=O)NCCCN3CCCCCC3)nn2c(C)c1Cc1ccccc1Cl	n	n	n	100.2	n	n
COc1cccc(/C=C2\SC(=S)N(CCCC(=O)N3CCCCC3CCO)C2=O)c1 (stereo not drawn)	15	n	n	n	n	n
O=C1CC(c2ccc(O)c(O)c2)Oc2cc(O)cc(O)c21 (stereo not drawn)	n	n	n	n	n	n
O=C(Nc1ccccc1)c1ccccc1OCc1ccc(F)cc1	n	n	n	n	n	n
COc1ccc(-c2oc3ccccc3c2C#CC(C)(C)O)cc1	n	n	n	n	n	n
O=C(NCCCn1ccnc1)C1c2ccccc2Oc2ccccc21	n	n	n	23.6	n	n
Cc1ccc(NC(=O)Nc2ccccc2)cc1[N+](=O)[O-]	n	n	n	n	n	n
CN(c1ccccc1)S(=O)(=O)c1ccc(C(=O)Nc2cccc(S(=O)(=O)N3CCOCC3)c2)cc1	n	n	n	n	n	n
Cc1ccc2nc(C(C)(C)C)c(Cc3ccsc3)n2c1	n	n	n	n	n	n
CCOC(=O)NC(=O)/C(C#N)=N/Nc1ccc(F)cc1	n	n	n	n	27.3	n
CCN1C(=O)N[C@@H](c2cccc(F)c2)C(C(C)=O)=C1C	n	31.2	n	n	n	n
COC(=O)COc1ccc(S(=O)(=O)Nc2ccc3c(c2)OCCO3)cc1C	n	n	n	n	n	n
CC(=O)Nc1ccc(NC(=O)CN(C)CC(=O)Nc2ccccc2Br)cc1	n	n	n	38	n	n
Cc1ccc(Oc2ncnc(N)c2[N+](=O)[O-])cc1	n	n	n	n	n	n
O=C(NN=C1CCCC1)c1cc(-c2ccc(F)cc2)nc2ccccc12	n	n	n	n	n	n
CCn1c(N2CCN(C(=S)NCC(C)C)CC2)nc2ccccc21	n	n	n	38.8	n	n
CS(=O)(=O)c1ccc2nc(NC(=O)Nc3cccc(Cl)c3)sc2c1	15.7	n	n	32.6	n	n
Cc1ccc(CN/C=C/C(=O)c2ccc(Br)cc2)cc1	n	n	n	n	n	n
